Sampled rows, rich in hits. Any-hit rate of the full collection: about 2.3%.
MEKK2 mut-MEK5: signal of MEK5 binding to mutant human MEKK2 PB1 domain | bead flow cytometry, Alexa488-MEK5 binding to MEKK2 mutant | percent response, % at 10 µM | 290,000 compounds, 0.35% hits | AID 1530; in the data active means percent response above about 24%, passing the limit was not always enough
MEKK2wt PB1 HTS: raises or lowers MEK5 binding to wildtype human MEKK2 PB1 domain; binding response (% of control), % at 10 µM; 290,000 compounds, 1.1% hits; bead flow cytometry, Alexa488-MEK5 binding to MEKK2 WT; actives lie on both sides; AID 1531; Q9Y2U5; in the data active means binding response below about 67% or above about 130%
UBC13 inh: inhibitors of human UBC13 polyubiquitin chain formation; P61088; TR-FRET; inhibition, % at 20 µM; 330,000 compounds, 0.47% hits; in the data active means inhibition above about 45%, passing the limit was not always enough
MEKK3 PB1 HTS: modulators (inhibitors or enhancers) of MEK5 binding to human MEKK3 PB1 domain. Q99759. bead-based flow cytometry, Alexa488-MEK5 binding to MEKK3; actives lie on both sides; 0 = blocked by unlabeled MEK5, 100 = vehicle. binding response (% of control), % at 10 µM. 290,000 compounds, 1.4% hits. AID 1529;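 active means binding response more than 3 SD above or below the average of its plate-row segment, actives on both sides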;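 further: Alexa488 bead fluorescence after subtracting the streptavidin-only scavenger bead signal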
Target sequence (Q99759 whole entry, looked up, the tested form may be a part): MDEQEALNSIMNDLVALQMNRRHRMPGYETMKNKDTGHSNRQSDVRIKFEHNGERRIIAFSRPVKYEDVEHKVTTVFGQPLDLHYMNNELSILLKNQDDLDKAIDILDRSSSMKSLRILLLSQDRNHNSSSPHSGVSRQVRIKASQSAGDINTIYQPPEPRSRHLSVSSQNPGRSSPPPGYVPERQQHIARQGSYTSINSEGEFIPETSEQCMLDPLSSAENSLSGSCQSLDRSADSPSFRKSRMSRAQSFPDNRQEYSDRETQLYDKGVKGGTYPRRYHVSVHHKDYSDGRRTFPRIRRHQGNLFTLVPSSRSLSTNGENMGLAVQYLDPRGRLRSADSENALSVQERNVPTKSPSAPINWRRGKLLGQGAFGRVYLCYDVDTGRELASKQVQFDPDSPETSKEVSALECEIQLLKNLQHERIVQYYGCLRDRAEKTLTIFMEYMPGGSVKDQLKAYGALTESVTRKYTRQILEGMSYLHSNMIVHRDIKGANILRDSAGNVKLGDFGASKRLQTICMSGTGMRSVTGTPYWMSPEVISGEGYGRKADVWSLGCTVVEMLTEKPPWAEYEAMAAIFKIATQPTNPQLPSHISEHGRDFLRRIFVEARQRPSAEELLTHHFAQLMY
MEKK2wt confirm: raises or lowers MEK5 binding to wildtype human MEKK2, retest. AID 1892. bead flow cytometry, Alexa488-MEK5 binding to MEKK2 WT; actives lie on both sides. 5,900 compounds, 2.4% hits. binding response (% of control), % at 10 µM. shares compounds with MEKK3 PB1 HTS; in the data active means binding response below about 16% or above about 210%; inactive means in between
MEKK2mut-MEK5: signal of MEK5 binding to mutant human MEKK2, retest; shares compounds with MEKK3 PB1 HTS; bead flow cytometry, Alexa488-MEK5 binding to MEKK2 mutant; percent response, % at 10 µM; 5,900 compounds, 2% hits; in the data active means percent response mostly above about 71%, no sharp cut-off; inactive means mostly below about 38%;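 further: higher means compound restores mutant binding toward wildtype level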
MEKK3 confirm: MEKK3-MEK5 PB1 inhibition, single concentration confirmation. shares compounds with MEKK3 PB1 HTS. AID 1894. 5,900 compounds, 1.8% hits. bead flow cytometry, Alexa488-MEK5 binding to MEKK3; stronger effect = lower value. binding response (% of control), % at 10 µM;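 active means binding response below 72% of control, or above a set upper limit, though filed actives all read lower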;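 further: 100% = DMSO only wells and 0% = binding blocked by excess unlabeled MEK5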
Active calls of the source: *; nt = no result shown; [ ] = dose if it differs, or a comment.

SMILES	MEKK2 mut-MEK5	MEKK2wt PB1 HTS	UBC13 inh	MEKK3 PB1 HTS	MEKK2wt confirm	MEKK2mut-MEK5	MEKK3 confirm
Cc1ccc(N/C=C2/Sc3ccccc3NC2=O)cc1	-3	100	2	101	nt	nt	nt
CC(=O)ONC(=Nc1ccccc1)c1nonc1N	-46	52	4	47*[inhibitor]	109	3	101
COc1ccc(Cl)cc1NC(=O)Cn1nnc(C(=O)NCc2ccc3c(c2)OCO3)c1N	2	103	3	104	nt	nt	nt
CCc1nnc(NC(=O)c2ccc(Br)c(S(=O)(=O)N3CCOCC3)c2)s1	-3	100	-6	101	nt	nt	nt
COc1cc(/C=C2\SC(=S)N(Nc3ncc(C(F)(F)F)cc3Cl)C2=O)ccc1O	-6	62*[inhibitor]	-88	93	76	-12	98
COCCN(C(=S)Nc1cccc(OC)c1)C1CCN(C(C)C)CC1	0	108	5	137*	106	6	101
O=C1CCCc2c1[nH]c1ccccc21	6	104	-1	128*	107	4	102
O=C(O)c1ccc(Cn2c(SCc3cc(=O)n4cc(Br)ccc4n3)nc3ccsc3c2=O)cc1	-3	94	-20	102	nt	nt	nt
COC/C=C/C1=CC2=CC(=O)C(C)(OC(=O)c3ccco3)C(=O)C2=CO1 (centres undefined)	-9	72*[inhibitor]	-46	83	93	-4	99
CS/C(N)=N/N=C/c1cc(C)ccc1O	-24	68	-12	61	nt	nt	nt
O=C(N/C(=C\c1cccs1)C(=O)N1CCOCC1)c1cccs1	-5	96	-2	100	nt	nt	nt
COc1ccc(OC)c(-c2nc(C(=O)NC3CCN(Cc4ccccc4)CC3)cc3c2[nH]c2ccccc23)c1	24*	146*	14	104	153	40	111
Cc1nn2c(N3CCCC3)c3c(nc2c1-c1ccccc1)CCC3	-13	30*[inhibitor]	8	37*[inhibitor]	96	2	103
COCCN=c1scc(-c2cc(OC)c(OC)c(OC)c2)n1/N=C/c1c(C)[nH]c2ccccc12	77*	nt	6	84	94	-6	88
CC1(C(=O)OCC(=O)NCCNC(=O)COC(=O)C2(C)CC2(Cl)Cl)CC1(Cl)Cl (centres undefined)	8	107	-2	104	nt	nt	nt
COc1cccc(CNCC(O)(c2ccc(Cl)cc2)c2ccc(Cl)cc2)c1	7	158*	12	111	118	5	98
CCOc1ccc(CCNC(=O)C(C)n2nc(C)n3c(cc4occc43)c2=O)cc1OCC (centres undefined)	-44	69*[inhibitor]	-4	83	101	-2	102
Oc1[nH]c2ccccc2c1N=NC(=S)NCCc1ccccc1	0	102	nt	130*	94	-7	96
CCOC(=O)CN1C(=O)C(C)(C)Oc2ccc(C(=O)Nc3ccccc3)cc21	-11	75	1	72*[inhibitor]	101	5	100
COc1cc(CNc2cccc3[nH]c(C(F)(F)F)nc23)cc(OC)c1	24*	149*	1	109	100	0	106
Cc1ccc(Cc2nnc3n(-c4ccccc4)nc(C(=O)c4ccccc4)n3c2=O)cc1	-2	86	3	65*[inhibitor]	96	1	98
CCC/C=C1/CCCOC(C(=O)NCc2ccc(S(C)(=O)=O)cc2)(C(F)(F)F)C1 (centres undefined)	4	101	-4	103	nt	nt	nt
Cc1ccc(N=C(NOC(=O)c2ccccc2)c2nonc2N)c(C)c1	0	98	2	104	nt	nt	nt
CCOC(=O)C1CCN(S(=O)(=O)c2ccc3c(c2)CC(C)N3C(=O)C2CC2)CC1 (centres undefined)	4	101	0	98	nt	nt	nt
Cc1cc(Cl)ccc1C(=O)C1CCCN(C(=O)CN2CCOC2=O)C1 (centres undefined)	3	100	2	101	nt	nt	nt
SMILES	MEKK2 mut-MEK5	MEKK2wt PB1 HTS	UBC13 inh	MEKK3 PB1 HTS	MEKK2wt confirm	MEKK2mut-MEK5	MEKK3 confirm
COc1ccccc1NS(=O)(=O)c1cc([N+](=O)[O-])ccc1N/N=C/c1sc(N2CCOCC2)nc1-c1ccccc1	205*	65	nt	81	85	-10	94
COc1cccc(NC(=O)C(NC2CCCC2)c2ccccc2)c1 (centres undefined)	10	104	0	100	nt	nt	nt
CCCn1c(-c2cccs2)nc2ccccc21	0	97	6	97	nt	nt	nt
CCSc1nc2sc3c(c2c(=O)[nH]1)CCCC3	3	94	7	96	nt	nt	nt
CCCOCCOC(=O)C1=C(C)NC(=O)NC1c1cc(Cl)c(O)c(OC)c1 (centres undefined)	-28	-2.0*[inhibitor]	-7	1.0*[inhibitor]	104	3	105
Cc1c(C)c(C)c(C(=O)C2CCN(c3ccc([N+](=O)[O-])cn3)CC2)c(C)c1C	-24	87	1	88	nt	nt	nt
COc1cccc(C(=O)NCC2(c3ccccc3)CCCC2)c1OC	7	102	6	105	nt	nt	nt
CCOC(=O)Cc1csc(NC(=O)CC(C)(C)CC(=O)O)n1	25	131	2	128*	97	-2	100
CCCCN(CC)C(=O)Cc1ccc(Br)cc1	0	105	-13	128*	95	5	104
CCn1c(SCC(=O)c2ccccc2)nc2sc3c(c2c1=O)CCN(C)C3	29	124	3	130*	104	0	104
Cc1ccc2nc(Cl)c(C3CC(c4cccs4)=NN3S(C)(=O)=O)cc2c1 (centres undefined)	-1	78	0	96	nt	nt	nt
CCSc1nnc(N)s1	-7	86	-14	86	nt	nt	nt
CCC12CN3CCN(CC(C3)/C1=N\NC(=O)Nc1ccccc1)C2	1	108	-3	129*	103	5	103
CCN(CC)S(=O)(=O)c1ccc(NS(=O)(=O)c2ccc(O)c([N+](=O)[O-])c2)cc1	0	109	3	144*	98	-4	99
O=C1/C(=C/c2ccccn2)SC(=S)N1N1CCOCC1	-11	94	-3	94	nt	nt	nt
Cc1cccc(NC(=O)N2CCC(NC(=O)c3ccccc3C)CC2)c1	-17	2.0*[inhibitor]	4	2.0*[inhibitor]	96	2	105
COc1ccc(CNC(=O)C(c2ccncc2)N(C(=O)Cc2cccs2)c2ccc(C)cc2)cc1 (centres undefined)	-11	86	3	81*[inhibitor]	107	10	104
Cc1ccc(C)c(OCCC(=O)OC(C)C(=O)Nc2c(C)n(C)n(-c3ccccc3)c2=O)c1 (centres undefined)	nt	nt	4	nt	nt	nt	nt
CN1CCN(CCC(=O)N2c3ccccc3Sc3ccc(C(F)(F)F)cc32)CC1	2	105	-2	98	nt	nt	nt
CCCOc1ccc(C(=O)NCC(c2cccs2)N(C)C)cc1OC (centres undefined)	7	108	10	146*	118	17	104
COc1ccc(S(=O)(=O)N(C)C[C@H]2Oc3c(NC(=O)Nc4c(C)noc4C)cccc3C(=O)N([C@H](C)CO)C[C@@H]2C)cc1	nt	nt	6	nt	nt	nt	nt
